Measurements taken from PubChem BioAssay (NCATS).
Inconclusive results are not listed. Where a call stands in place of a potency, no number is given. Calls of active or inactive are those of the source. Calls come from the whole dose curve; as a rule, active = well fitted cell-killing curve with a large enough effect; inconclusive = small, poorly fitted or top-dose-only effect; inactive = flat fitted curve, though single readings scatter.
Potency is the fitted concentration of half-maximal effect.

Assay: Quantitative highthroughput screen to assess conditional lethalithy of NOMO1 cells grown in RPMI1640 with untreated serum (RPMI+s) (AID 1963876); note: nearly all actives have a fitted effect of over 35% in size
Settings: NOMO1 AML cells in RPMI+serum, CellTiter-Glo viability, 48 h; series mostly up to 45.8 µM
Text: Assay Provider: Jason Cantor Ph.D.
Department of Biochemistry
University of Wisconsin-Madison, Madison, WI, USA
Chemical screening studies have identified drug sensitivities across hundreds of cancer cell lines but most putative therapeutics fail to translate. Discovery and development of drug candidates in models that more accurately reflect nutrient levels in human blood is a major challenge. Here we performed high-throughput screens in conventional versus Human Plasma-Like Medium (HPLM) to identify compounds that were "missed" when screening using the artificial culture condition. Sets of conditional anticancer compounds spanned phases of clinical development and included non-oncology drugs were assessed. […] We also traced conditional phenotypes for several chemotherapeutics to availability of HPLM-specific metabolites and confirmed others for compounds whose reported targets are encoded by nonessential genes. Our findings establish generalizable strategies for exploiting conditional lethality in HPLM to reveal therapeutic candidates and mechanisms of action in cancer cells.
Described herein are the results of each viability screens against three cell lines: NOMO1 (an acute myeloid leukemia cell line); P12-Ichikawa (a T-cell acute lymphoblastic leukemia); and SEM (a B-cell ALL). Each assay was screened using 3 different cell culture media: homemade human plasma-Like medium with 10% dialyzed fetal bovine serum (HPLM+ds); RPMI1640 with 10% untreated FBS and 5mM glucose (RPMI+s); and RPMI1640 with 10% dialyzed fetal bovine serum and 5 mM glucose (RPMI+ds).
PROTOCOL TABLE (as described by Inglese J, Shamu CE and Guy RK. 2007)
SEQUENCE No. (e.g., 1, 2, 3, etc.); […] (e.g., Cells, Incubation, Reagent, etc.); VALUE and DESCRIPTION.
1; Cells; 5 uL; white, solid bottom 1536-well Greiner assay plate.
2; Compounds; 23 nL; Kalypsis pin tool (Wako USA) equipped with a 1536-well pin head to transfer to the assay plates.
3; Incubation; 48 hours; 37C incubation.
4; Reagent; 3 uL; CellTiter Glo (Promega).
5; Incubation; 5 min, room temperature
6; Detection; Luminescence, Viewlux PerkinElmer.
NOTES (numbers refer to Sequence numbers above)
1. Briefly, 5 ul of cell reagent was dispensed using a Multidrop Combi Dispenser. The NOMO1 and SEM cells were plated at 500 cells/well and the P12-Ichikawa line at 1000 cells/well.
2. After seeding the cells, 23 nL of MIPE 4.1 library compounds (in DMSO) were added to each plate using a Kalypsys 1536 Pintool dispenser. Bortezomib at final concentration of […] and DMSO were added to each plate as positive and negative controls respectively. For each screen, MIPE 4.1 compounds were added over an eleven-point concentration range […] in 3-fold dilutions.
3. Each plate was covered with a stainless steel gasketed lid to prevent evaporation and incubated for 48 hour at 37C, 95% relative humidity, and 5% CO2.
4-5. Three microliter CellTilter-GloTM luminescent substrate mix (Promega) reagent was added to the assay plate and incubated at room temperature for 5 min.
6. The luminescence signal was measured using a ViewLux (PerkinElmer) multiplate reader with a 2 second exposure time per plate. Data for each compound were normalized as percent viability such that measurements for DMSO and the empty well controls in each plate were defined as 100% and 0%, respectively.
For Cn1cc(C2=C(c3cn(C4CCN(Cc5ccccn5)CC4)c4ccccc34)C(=O)NC2=O)c2ccccc21, the Potency was “inactive”. For CSCC[C@@H](NC(=O)[C@@H](Cc1ccccc1)NC(=O)CNC(=O)CNC(=O)[C@@H](N)Cc1ccc(O)cc1)C(=O)O, the Potency was “inactive”. For O=C(O)CNC(=O)c1c(O)c2ccccc2n(Cc2ccccc2)c1=O, the Potency was “inactive”. For O=C(O)C(=O)c1cn(Cc2ccccc2)c2ccc(-c3ccc(OC(F)(F)F)cc3)cc12, the Potency was “inactive”. With C[C@@H]1O[C@@H](O[C@@H]2C=C3CC[C@@H]4[C@@H](CC[C@]5(C)[C@H](c6ccc(=O)oc6)CC[C@@]45O)[C@@]3(C)CC2)[C@H](O)[C@H](O)[C@H]1O the Potency was 66.2 nM (active). In the case of Cc1c(C(=O)Nc2cccc(C(F)(F)F)c2)cc(-c2ccccc2)n1CCCN1CCOCC1, the Potency was “inactive”. With O=C(N[C@H]1CN2CCC1CC2)c1ccc(Cl)cc1 the Potency was “inactive”. With CCNC(=O)C[C@@H]1N=C(c2ccc(Cl)cc2)c2cc(OC)ccc2-n2c(C)nnc21 the Potency was 9350 nM (active). For CCNC(=O)CC1N=C(c2ccc(Cl)cc2)c2cc(OC)ccc2-n2c(C)nnc21 (stereo not given), the Potency was “inactive”. With CC(C)(C)c1cc(C=C(C#N)C#N)cc(Br)c1O the Potency was “inactive”. In the case of Cc1sc2c(c1C)C(c1ccc(Cl)cc1)=N[C@@H](CC(=O)OC(C)(C)C)c1nnc(C)n1-2, the Potency was 526 nM (active). In the case of COC(=O)[C@@H](N)CCCN=C(N)N[N+](=O)[O-], the Potency was “inactive”. In the case of O=C(O)c1nn(Cc2ccc(Cl)cc2Cl)c2ccccc12, the Potency was “inactive”. With N[C@@H](Cc1ccc(N(CCCl)CCCl)cc1)C(=O)O the Potency was 10500 nM (active). With CNC(=O)c1ccc(N2C(=S)N(c3ccc(C#N)c(C(F)(F)F)c3)C(=O)C23CCC3)cc1F the Potency was “inactive”. For C[C@]12CCC(=O)C(O)=C1CC[C@@H]1[C@H]3CCC(=O)[C@@]3(C)CC[C@@H]12, the Potency was “inactive”. With C=C(C)[C@H]1Cc2c(ccc3c2O[C@@H]2COc4cc(OC)c(OC)cc4[C@@H]2C3=O)O1 the Potency was 5260 nM (active). For CC1=NN=C(c2ccc(N)cc2)c2cc3c(cc2C1)OCO3, the Potency was “inactive”. In the case of C[C@@H]1C[C@@H]([C@H](O)CC2CC(=O)NC(=O)C2)C(=O)[C@@H](C)C1, the Potency was 1660 nM (active). For C[C@]12CC[C@H]3[C@@H](CCC4=CC(=O)CC[C@@]43C)[C@H]1CC[C@H]2O, the Potency was “inactive”. For CC(O)=C(C#N)C(=O)Nc1cc(Br)ccc1Br, the Potency was “inactive”. With C#C[C@]1(O)C=C[C@@H]2[C@@H]3CCC4=CC(=O)CC[C@@H]4[C@H]3CC[C@@]21CC the Potency was “inactive”. In the case of COCC1(CO)C(=O)C2CCN1CC2 (stereo not given), the Potency was 20900 nM (active). With COc1cc(C(=O)N2CC[C@@H](O)[C@@H](N)C2)cc2nc(-c3cc4ccccc4n3CC3CC3)n(C)c12 the Potency was 933 nM (active). For C[C@](O)(COc1ccc(C#N)cc1)C(=O)Nc1ccc(C#N)c(C(F)(F)F)c1, the Potency was “inactive”. For COc1ccc(C(=O)c2c(C)n(CCN3CCOCC3)c3cc(I)ccc23)cc1, the Potency was 935 nM (active). With O=C1C=CC[C@@H]2[C@H]3CCCN4CCC[C@@H](CN12)[C@@H]34 the Potency was “inactive”. For CC(C)N(CCNC(=O)CN1CCCC1=O)C(C)C, the Potency was “inactive”. In the case of O=C(NCC1CCOCC1)c1cnc(Nc2ccc(Cl)cc2Cl)nc1C(F)(F)F, the Potency was “inactive”. For Cc1c(N)nc([C@H](CC(N)=O)NC[C@@H](N)C(N)=O)nc1C(=O)N[C@H](C(=O)N[C@@H](C)[C@H](O)[C@@H](C)C(=O)N[C@@H](C(=O)NCCc1nc(-c2nc(C(=O)NCCC[S+](C)C)cs2)cs1)[C@@H](C)O)C(O[C@H]1O[C@H](CO)[C@H](O)[C@@H](O)[C@@H]1O[C@H]1O[C@H](CO)[C@@H](O)[C@H](OC(N)=O)[C@H]1O)c1cnc[nH]1 (stereo not given in full), the Potency was 1180 nM (active). For CC(=Cc1csc(C)n1)[C@@H]1C[C@H]2O[C@]2(C)CCC[C@H](C)[C@@H](O)[C@@H](C)C(=O)C(C)(C)[C@@H](O)CC(=O)O1, the Potency was “inactive”. For O=c1[nH]c2ccccc2n1CCCN1CCC(n2c(=O)[nH]c3cc(Cl)ccc32)CC1, the Potency was “inactive”. For CC[C@@H](C(N)=O)N1CCCC1=O, the Potency was “inactive”. With COc1ccc2c(c1OC)CN1CCc3cc4c(cc3C1C2)OCO4 (stereo not given) the Potency was 1480 nM (active). With COc1ccc2c(c1)CN(C)CC2c1ccc(Cl)c(Cl)c1 (stereo not given) the Potency was 23500 nM (active). With CC(=O)O[C@@]12CO[C@H]1C[C@H](O)[C@@]1(C)C(=O)[C@H](O)C3=C(C)[C@@H](O)C[C@@](O)([C@@H](OC(=O)c4ccccc4)[C@@H]21)C3(C)C the Potency was 14800 nM (active). With O=[N+]([O-])c1ncc[nH]1 the Potency was “inactive”. With CN(C)[C@@H]1C(=O)C(C(N)=O)=C(O)[C@@]2(O)C(=O)C3=C(O)c4c(O)cccc4[C@@](C)(O)[C@H]3C[C@@H]12 the Potency was “inactive”. In the case of COC1=C[C@@H]2[C@@H]3Cc4ccc(OC)c(O)c4[C@]2(CCN3C)CC1=O, the Potency was “inactive”. With C[C@]12CCC(=O)C=C1CC[C@@H]1[C@H]3CC[C@](C)(O)[C@@]3(C)CC[C@@H]12 the Potency was “inactive”.
